From PubChem BioAssay (Tox21)
Several values for one entry are separate records, joined by “and”; a condition that tells them apart may be missing. Equal values may be shown once. Records with an inconclusive call do not appear. Where a call stands in place of a potency, no number is given. Where a structure was tested more than once in an assay, its records may differ in their call. Activity calls are given as the source filed them. Unless noted, calls follow the shape of the dose curve; as a rule, active = well fitted curve in the direction sought with a large enough effect in the repeat runs; inconclusive = weak or mixed curves; inactive = no such curve, though single readings can be large; an effect the other way counts as inactive or inconclusive.

Assays:
[1] = Human pregnane X receptor (PXR) small molecule agonists, qHTS cell viability counter screen (AID 1346977); also: nearly all actives have a fitted effect of over 50% in size; also: potency is read from the fitted curve at half-maximal effect
Outline: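 Measures live-cell protease fluorescence (CellTiter-Fluor) in PXR-Luc HepG2 cells treated 24hr with compounds at 37C. Cells had 5hr to attach before pin transfer of DMSO solutions.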

[2] = Caspase-3/7 induction in HepG2 cells by small molecules, qHTS assay (AID 1346978); also: nearly all actives have a fitted effect of over 15% in size; also: potency is read from the fitted curve at half-maximal effect
Outline: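 Wild-type HepG2 cells, 2,000/well, settled 5 hr at 37 C and 5% CO2, then compound-treated for 17 hr; caspase-3/7 activity read by luminescent Caspase-Glo 3/7 after 30 min at room temperature.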

[3] = Caspase-3/7 induction in CHO-K1 cells by small molecules, qHTS cell viability counter screen (AID 1346979); also: nearly all actives have a fitted effect of over 35% in size; also: potency is read from the fitted curve at half-maximal effect
Outline: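 In the same wells as the caspase read, viability of compound-treated wild-type CHO-K1 cells was assessed using CellTiter-Fluor, added after 16hr at 37C and measured by fluorescence following 1hr further incubation.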

[4] = Caspase-3/7 induction in CHO-K1 cells by small molecules, qHTS assay (AID 1346980); also: nearly all actives have a fitted effect of over 15% in size; also: potency is read from the fitted curve at half-maximal effect
Outline: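 Wild-type CHO-K1 cells exposed to compounds for 17hr at 37 C, 5% CO2. Caspase-3/7 activity then measured by Caspase-Glo 3/7 luminescence after 30min at room temperature.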

[5] = Caspase-3/7 induction in HepG2 cells by small molecules, qHTS cell viability counter screen (AID 1346981); also: nearly all actives have a fitted effect of over 30% in size; also: potency is read from the fitted curve at half-maximal effect
Outline: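 Cell viability is measured as a cytotoxicity counter screen alongside the Caspase-Glo 3/7 readout in identical wells. Wild-type HepG2 cells are treated with test compounds for 16 hr at 37 C before CellTiter-Fluor addition and a 1-hr incubation.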

[6] = target: Nuclear receptor subfamily 1 group I member 2 (Homo sapiens) (UniProt O75469); test: Human pregnane X receptor (PXR) small molecule agonists, qHTS assay (AID 1346982); also: nearly all actives have a fitted effect of over 35% in size; also: potency is read from the fitted curve at half-maximal effect
Chain of Nuclear receptor subfamily 1 group I member 2 (Homo sapiens) (O75469 whole entry, looked up): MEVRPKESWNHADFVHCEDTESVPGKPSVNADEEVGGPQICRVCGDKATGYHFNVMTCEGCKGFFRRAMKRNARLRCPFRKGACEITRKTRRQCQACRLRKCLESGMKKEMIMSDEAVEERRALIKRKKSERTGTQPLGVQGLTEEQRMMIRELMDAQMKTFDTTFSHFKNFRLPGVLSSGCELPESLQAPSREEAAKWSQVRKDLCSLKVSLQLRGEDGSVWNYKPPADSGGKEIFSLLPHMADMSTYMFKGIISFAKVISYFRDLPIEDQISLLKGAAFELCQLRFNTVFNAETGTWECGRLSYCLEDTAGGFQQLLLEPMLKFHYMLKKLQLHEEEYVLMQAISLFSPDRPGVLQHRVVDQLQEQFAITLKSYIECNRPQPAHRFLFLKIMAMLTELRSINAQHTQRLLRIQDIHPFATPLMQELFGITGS
Outline: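 Cells: HepG2 stably carrying PXR-Luc. Medium held 5% charcoal-stripped FBS. Compounds in DMSO added after 5 hr plating, incubated 24 hr, then luminescence quantified with ONE-Glo.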

[7] = target: Acetylcholinesterase (Homo sapiens) (UniProt P22303); test: Acetylcholinesterase (AChE) small molecule antagonists: colormetric cell-based qHTS assay (AID 1347395; calls by dose curve; also: nearly all actives have a fitted effect of over 30% in size; also: potency is read from the fitted curve at half-maximal effect)
Chain of Acetylcholinesterase (Homo sapiens) (P22303 whole entry, looked up): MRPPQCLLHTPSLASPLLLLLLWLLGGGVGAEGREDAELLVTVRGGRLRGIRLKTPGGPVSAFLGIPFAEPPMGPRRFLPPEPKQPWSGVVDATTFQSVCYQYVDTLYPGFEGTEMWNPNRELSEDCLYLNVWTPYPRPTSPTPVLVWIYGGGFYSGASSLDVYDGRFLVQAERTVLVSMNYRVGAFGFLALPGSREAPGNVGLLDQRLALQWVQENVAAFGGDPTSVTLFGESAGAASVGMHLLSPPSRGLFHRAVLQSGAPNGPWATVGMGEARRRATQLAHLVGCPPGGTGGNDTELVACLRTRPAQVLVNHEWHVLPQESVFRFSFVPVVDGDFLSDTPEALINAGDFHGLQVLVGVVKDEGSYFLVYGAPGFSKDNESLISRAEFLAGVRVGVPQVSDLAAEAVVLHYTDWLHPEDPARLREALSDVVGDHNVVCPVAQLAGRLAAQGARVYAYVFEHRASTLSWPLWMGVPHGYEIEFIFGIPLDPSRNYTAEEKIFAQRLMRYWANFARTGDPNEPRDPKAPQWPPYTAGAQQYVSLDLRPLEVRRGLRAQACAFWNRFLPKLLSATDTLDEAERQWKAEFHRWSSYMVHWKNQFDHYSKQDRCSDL
Outline: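 Endogenous AChE of human neuroblastoma SH-SY5Y cells was measured with an Ellman-type DTNB/acetylthiocholine mix. Compound pretreatment lasted 30 min at 37 C; substrate reaction ran 90 min at 37 C.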

[8] = target: Nuclear receptor subfamily 1 group I member 2 (Rattus norvegicus) (UniProt Q9R1A7); test: Rat pregnane X receptor (rPXR) activation by small molecules, qHTS assay (AID 1346983); details: rPXR luciferase reporter cells, One-Glo luminescence, 24 h; stronger effect = higher value; also: nearly all actives have a fitted effect of over 20% in size
Chain of Nuclear receptor subfamily 1 group I member 2 (Rattus norvegicus) (Q9R1A7 whole entry, looked up): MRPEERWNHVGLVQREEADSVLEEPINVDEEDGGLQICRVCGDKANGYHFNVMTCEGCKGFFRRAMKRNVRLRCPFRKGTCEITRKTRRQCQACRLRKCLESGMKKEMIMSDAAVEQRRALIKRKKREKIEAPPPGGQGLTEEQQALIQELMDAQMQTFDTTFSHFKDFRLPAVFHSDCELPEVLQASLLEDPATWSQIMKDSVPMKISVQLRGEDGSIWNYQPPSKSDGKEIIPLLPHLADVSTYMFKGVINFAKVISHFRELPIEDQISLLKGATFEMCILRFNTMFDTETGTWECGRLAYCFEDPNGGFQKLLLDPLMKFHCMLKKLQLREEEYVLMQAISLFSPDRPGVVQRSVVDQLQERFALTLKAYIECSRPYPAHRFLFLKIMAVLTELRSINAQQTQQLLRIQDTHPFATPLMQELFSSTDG
Outline: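 Cell-based rPXR activation assay: rPXR cells, 2,000 per well, rested 5hr at 37 C, then exposed to compounds in DMSO for 24 hr at 37 C. Luciferase activity read by One-Glo luminescence after 30 min at room temperature.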

[9] = target: Nuclear receptor subfamily 1 group I member 2 (Homo sapiens) (UniProt O75469); test: CYP3A4 induction through human pregnane X receptor (PXR) by small molecules, qHTS assay (AID 1346984); also: nearly all actives have a fitted effect of over 40% in size
Outline: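 Quantitative HTS in DPX-2 cells, i.e. HepG2 transfected with PXR response element and CYP3A4-promoter luciferase. Compounds in DMSO incubated 24hr at 37C; then P450-Glo CYP3A4 substrate, 3uM final, 3hr; One-Glo luminescence.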

[10] = target: Nuclear receptor subfamily 1 group I member 2 (Homo sapiens) (UniProt O75469); test: Human pregnane X receptor (PXR) activation by small molecules, qHTS assay (AID 1346985); also: nearly all actives have a fitted effect of over 40% in size
Outline: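 DPX-2 cells (HepG2 co-transfected with a PXR response element and a CYP3A4-promoter luciferase construct) were seeded at 2,000 per well, rested 5 hr at 37C, then exposed to DMSO-dissolved compounds for 24 hr. Activation was read as luciferase luminescence.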

SMILES	Potency [1]	Potency [2]	Potency [3]	Potency [4]	Potency [5]	Potency [6]	Potency [7]	max activation [8]	Potency [9]	outcome [10]
CCOP(=O)(OCC)OCC	inactive	inactive	inactive	inactive	inactive	inactive	inactive	–	–	–
CC(C)=CC1C(C(=O)OCc2cccc(Oc3ccccc3)c2)C1(C)C (centres undefined)	inactive	inactive	inactive	inactive	–	24.3 µM (active) and 13.3 µM (active)	inactive	1.4% (inactive)	inactive	–
C[N+](C)(C)CC(=O)O	inactive	inactive	inactive	inactive	–	inactive	inactive	-1.07% (inactive)	inactive	inactive
O=C1C(Cl)=C(Cl)C(=O)c2ccccc21	39.8 µM (active)	inactive	4.34 µM (active) and 9.69 µM (active)	inactive	61.3 µM (active)	inactive	inactive	–	–	–
CC[n+]1c(-c2ccccc2)c2cc(N)ccc2c2ccc(N)cc21	27.2 µM (active)	inactive	60.8 µM (active) and 29.8 µM (active)	inactive	–	inactive	31.6 µM (active) and 19.5 µM (active)	-4.94% (inactive) and -4.01% (inactive)	inactive	inactive
O=NN(c1ccccc1)c1ccccc1	inactive	inactive	inactive	inactive	inactive	inactive	inactive	–	–	–
NC(=O)CN1CCCC1=O	inactive	inactive	inactive	inactive	inactive	–	inactive	-4.89% (inactive)	–	–
CSc1nc(NC(C)C)nc(NC(C)C)n1	inactive	inactive	inactive	inactive	inactive	30.5 µM (active) and 21.7 µM (active)	inactive	–	–	–
CN(C)P(=O)(N(C)C)N(C)C	inactive	inactive	inactive	inactive	inactive	inactive	inactive	–	–	–
COc1ccc(O)c(C(C)(C)C)c1	inactive	inactive	inactive	inactive	inactive	inactive	inactive	–	–	–
CCC[CH2][Sn]([Cl])([Cl])[CH2]CCC	501 nM (active) and 1.37 µM (active)	inactive	220 nM (active) and 154 nM (active)	inactive	4.38 µM (active) and 7.7 µM (active)	–	inactive	–	–	–
CCCCC(C#N)(Cn1cncn1)c1ccc(Cl)cc1 (centres undefined)	inactive	inactive	inactive	inactive	inactive	30.5 µM (active) and inactive	inactive	–	–	–
CNC(=S)S	inactive	inactive	inactive	inactive	inactive	inactive	inactive	–	–	–
CNC(=O)Oc1cccc2c1OC(C)(C)C2	inactive	inactive	inactive	inactive	inactive	inactive	726 nM (active) and 89.4 nM (active)	–	–	–
Nc1ccc([N+](=O)[O-])cc1N	22.4 µM (active) and 61.1 µM (active)	inactive	6.11 µM (active) and 30.6 µM (active)	inactive	54.4 µM (active) and 54.5 µM (active)	8.63 µM (active)	inactive	–	–	–
Oc1ccc(Cl)cc1Cc1ccccc1	70.8 µM (active) and inactive	53.6 µM (active)	55.1 µM (active)	inactive	–	61.1 µM (active) and 19.6 µM (active) and inactive	inactive	-2.22% (inactive)	inactive	inactive
CC(C)COC(=O)c1ccccc1C(=O)OCC(C)C	inactive	inactive	inactive	inactive	inactive	inactive	inactive	–	–	–
ClC(Cl)(Cl)c1ccccc1	inactive	inactive	inactive	inactive	inactive	inactive	inactive	–	–	–
COP(=O)(NC(C)=O)SC (centres undefined)	inactive	inactive	48.6 µM (active) and inactive	inactive	inactive	inactive	inactive	–	–	–
CC(C)(C#N)N=NC(C)(C)C#N	inactive	inactive	inactive	inactive	–	inactive	inactive	–	–	–
Cc1ccc([N+](=O)[O-])cc1	inactive	inactive	inactive	inactive	inactive	inactive	inactive	–	–	–
CCCCCCCCCCCCCl	inactive	inactive	inactive	inactive	inactive	inactive	inactive	–	–	–
O=[N+]([O-])c1ccc(Nc2ccccc2)cc1	39.8 µM (active) and 48.6 µM (active)	inactive	48.9 µM (active) and 48.6 µM (active)	inactive	48.9 µM (active) and 24.3 µM (active)	30.9 µM (active) and 48.6 µM (active)	inactive	–	–	–
CCCCCCCCCC(CC)c1ccc(S(=O)(=O)O)cc1 (centres undefined)	inactive	inactive	61.8 µM (active) and inactive and 52.9 µM (active)	inactive	inactive	–	inactive	-0.486% (inactive)	inactive	inactive
O=[N+]([O-])c1ccc(Cl)c([N+](=O)[O-])c1	31.6 µM (active) and 21.7 µM (active)	inactive	6.96 µM (active) and 12.2 µM (active)	inactive	55.3 µM (active) and 48.6 µM (active)	9.84 µM (active) and 15.4 µM (active)	64.3 µM (active) and 63.3 µM (active)	–	–	–
C[C@]12CC[C@H]3[C@@H](CCC4=CC(=O)CC[C@@H]43)[C@@H]1CC[C@@H]2O	inactive	inactive	inactive	inactive	inactive	inactive	inactive	–	–	–

SMILES	Potency [1]	Potency [2]	Potency [3]	Potency [4]	Potency [5]	Potency [6]	Potency [7]	max activation [8]	Potency [9]	outcome [10]
COP(=S)(OC)Oc1ccc(Sc2ccc(OP(=S)(OC)OC)cc2)cc1	inactive	inactive	inactive	inactive	–	24.3 µM (active) and inactive	inactive	1.76% (inactive)	inactive	inactive
CC1CC(=O)O1 (centres undefined)	inactive	inactive	inactive	inactive	–	inactive	inactive	–	–	–
C[N+](C)(C)C	inactive	inactive	inactive	inactive	–	inactive	inactive	–	–	–
ClC(Cl)(Cl)Br	inactive	inactive	inactive	inactive	–	inactive	inactive	–	–	–
O=S(=O)(O)C(F)(F)C(F)(F)C(F)(F)C(F)(F)C(F)(F)C(F)(F)C(F)(F)C(F)(F)F	inactive	inactive	–	inactive	–	inactive and 54.5 µM (active)	inactive	–	–	–
CNC(=O)CSP(=S)(OC)OC	inactive	inactive	14.1 µM (active) and inactive	inactive	–	62.8 µM (active) and inactive	inactive	–	–	–
CCN(CC)C(=O)C(C)Oc1cccc2ccccc12 (centres undefined)	inactive	inactive	–	inactive	inactive	7.76 µM (active) and 864 nM (active)	inactive	–	–	–
Oc1ccc(Cl)cc1Cl	inactive	inactive	inactive	inactive	–	inactive	inactive	–	–	–
CC(C)(O)C(=O)Nc1ccc([N+](=O)[O-])c(C(F)(F)F)c1	–	inactive	44.2 µM (active) and 39.8 µM (active)	inactive	inactive	27.9 µM (active) and 25.1 µM (active)	inactive	–	–	–
CCCCOCCOC(C)=O	inactive	inactive	inactive	inactive	–	inactive	inactive	–	–	–
CC(C)(c1ccccc1)c1ccc(O)cc1	inactive	60.6 µM (active)	–	inactive	–	27.1 µM (active) and 19.3 µM (active)	inactive	–	–	–
CCC(=O)Nc1ccc(Cl)c(Cl)c1	inactive	inactive	–	inactive	inactive	–	inactive	–	–	–
CCCCCCCC[N+](C)(CCCCCCCC)CCCCCCCC	30.6 µM (active) and 5.45 µM (active) and 13.7 µM (active)	54.4 µM (active) and 15.4 µM (active)	13.7 µM (active) and 4.86 µM (active) and 6.11 µM (active)	12.2 µM (active) and 13.7 µM (active)	–	12.2 µM (active) and 2.44 µM (active)	inactive	–	–	–
CCCCOC(=O)COC(=O)c1ccccc1C(=O)OCCCC	inactive	inactive	inactive	inactive	–	inactive	inactive	–	–	–
CN(C)c1nc(=O)n(C2CCCCC2)c(=O)n1C	inactive	inactive	inactive	inactive	–	65 µM (active) and inactive	inactive	–	–	–
CC1=C(C(=O)Nc2ccccc2)SCCO1	inactive	inactive	–	inactive	–	34.9 µM (active) and 30.6 µM (active)	inactive	–	–	–
CC(C)Nc1nc(Cl)nc(NC(C)C)n1	inactive	inactive	inactive	inactive	–	54.4 µM (active) and 24.3 µM (active)	inactive and 31.7 µM (active)	–	–	–
c1ccc(C2CO2)cc1 (centres undefined)	inactive	inactive	inactive	inactive	–	inactive	inactive	–	–	–
CC(C)(c1ccc(OCC2CO2)cc1)c1ccc(OCC2CO2)cc1 (centres undefined)	inactive	inactive	inactive	inactive	–	69.5 µM (active)	inactive	–	–	–
C=C(C)C#N	inactive	inactive	inactive	inactive	–	inactive	inactive	–	–	–
O=C(O)c1nn(Cc2ccc(Cl)cc2Cl)c2ccccc12	inactive	inactive	inactive	inactive	–	60.7 µM (active) and inactive	inactive	–	–	–
CC(C)CON=O	inactive	inactive	inactive	inactive	–	inactive	inactive	–	–	–
C=CC(Cl)CCl (centres undefined)	inactive	inactive	inactive	inactive	–	inactive	inactive	–	–	–
CCNc1nc(Cl)nc(NC(C)(C)C#N)n1	inactive	inactive	inactive	inactive	–	61.1 µM (active)	inactive	–	–	–
[CH3][Sn]([Cl])([Cl])[Cl]	inactive	inactive	inactive	inactive	–	inactive	inactive	–	–	–
N#CCCCCC#N	inactive	inactive	inactive	inactive	–	inactive	inactive	–	–	–
